Assay results: PubChem BioAssay AID651690 (Sanford-Burnham Center for Chemical Genomics, 2012)
The list shows a part of the results. Values without a mark were called inactive. Calls of active or inactive are those of the source. Rule as the data show it: active = inhibition mostly above about 32% (no sharp cut-off); inactive = mostly below about 29%.

Biological target: Sentrin-specific protease 1 (Homo sapiens) (UniProt Q9P0U3)
Experiment: human SENP1 catalytic domain inhibitors, confirmation, biochemical, kinetic FRET, single concentration (AID 651690);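 also: 0% = DMSO with enzyme and 100% = no enzyme substrate only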
Details: recombinant SENP1, CyPet-SUMO1-YPet FRET kinetic cleavage; at 10 µM; active compounds read high

Sequence of Sentrin-specific protease 1 (Homo sapiens) (Q9P0U3 419-644 limits assumed): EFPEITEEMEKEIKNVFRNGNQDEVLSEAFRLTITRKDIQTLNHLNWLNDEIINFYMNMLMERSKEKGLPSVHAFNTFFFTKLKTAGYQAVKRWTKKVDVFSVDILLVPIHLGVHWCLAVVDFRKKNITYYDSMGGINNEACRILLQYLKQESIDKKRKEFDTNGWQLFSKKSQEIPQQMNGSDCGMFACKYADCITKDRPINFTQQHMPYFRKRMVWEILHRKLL

| Structure (SMILES) | inhibition |
| --- | --- |
| COc1ccc(OC)c(C2C3=C(N=c4s/c(=C\c5cccc(O)c5)c(=O)n42)c2ccccc2CC3)c1 (stereo not given) | 19.3% |
| O=C1/C(=C/c2coc3ccc(O)cc3c2=O)SC(=S)N1c1ccccc1 | -0.025% |
| O=C(NC(=O)c1ccccc1)Nc1ccccc1O | -0.175% |
| Fc1cccc(Cc2c(-c3cccc(Cl)c3)nc3ccc(Br)cn23)c1 | 3.67% |
| c1coc(-c2nc3nc4ccccc4n3nc2-c2ccco2)c1 | 13.5% |
| O=C1C=C(c2cccc(Cl)c2O)C[C@@H](c2ccc(F)cc2)C1 | 74.6% (active) |
| O=C1CC[C@@H]2CC3(C[C@@H]4CCN1[C@H]24)Nc1cc([N+](=O)[O-])ccc1NC3=NC1CCCCC1 (stereo not given in full) | 2.83% |
| COc1cc(/C=C2\CCCc3c2nc2ccccc2c3C(=O)O)cc(Cl)c1O | 63.6% (active) |
| Cn1c(-c2sc3cc(C(F)(F)F)cnc3c2-c2ccccc2)n[nH]c1=S | 11.8% |
| Cc1cccc(C)c1Nc1c(-c2ccccc2O)nc2ncccn12 | 8.55% |
| COc1ccc(N2C(=O)C3C(C2=O)C(C(=O)c2ccccc2)N2CCCC32)cc1 (stereo not given) | 23.7% |
| CC(=O)c1cccc(-c2cnc3c(NC=O)cc(-c4ccc(N(C)C)cc4)cn23)c1 | 48.5% (active) |
| Cc1cc(C(=O)N/N=C/c2ccc(N3CCOCC3)cc2)c(C)o1 | 17.6% |
| N/C(=N\OC(=O)N1c2ccccc2Sc2ccccc21)c1ccc(Br)cc1 | 0.1% |
| Cc1ccc(C(=O)N/N=C\c2cc(Br)c(Br)o2)cn1 | 14.5% |
